This is an account of results in PubChem BioAssay.

Results filed as inconclusive are left out. Activity calls are given as the source filed them. Rule as the data show it, unless noted: active = response above about 15%; inactive = the rest.

The inhibition is the drop in the measured response relative to a control, in per cent.

Test [1] can be described thus: rapamycin-like changes in RPL19A-GFP expression – cell-based, S. cerevisiae, multiplex flow cytometry, primary screen (AID 1862; in the data active = percent of DMSO control GFP below about 86%;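 also: lower values mimic rapamycin by blocking the RPL19A rise seen in DMSO cells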). Conditions: S. cerevisiae RPL19A-GFP strain, flow cytometry fluorescence, 3 h; at 10 µM; stronger effect = lower value. In general terms: In flow cytometry, cells or beads pass a laser one at a time.
Test [2] is described as follows: TOR pathway GLN3 branch reporter MEP2-GFP changes – S. cerevisiae, multiplex flow cytometry, primary screen (AID 1867;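 active = GFP response, as percent of the DMSO control, above the screen-wide mean plus 3 SD, about 139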;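 also: median GFP channel fluorescence of barcode-gated MEP2-GFP cells measured by flow cytometry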). Conditions: S. cerevisiae MEP2-GFP strain, 3 h, at 10 µM, stronger effect = higher value, 100% means same as DMSO wells.
Test [3] in a line: TOR pathway RTG branch CIT2 reporter changes – S. cerevisiae, GFP fusion, multiplex flow cytometry, primary screen (AID 1870;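 active = percent response above a set limit, the screen-wide mean plus 3 SD, cut at about 130% in these data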;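 also: barcoded CIT2-GFP strain pooled with four other GFP strains with rapamycin as positive control; median GFP fluorescence per well over plate mean of DMSO wells so 100% = DMSO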). Conditions: S. cerevisiae CIT2-GFP expression, 3 h, at 10 µM, stronger effect = higher value.
The nature of test [4]: TOR pathway LAP4-GFP level changes – S. cerevisiae, multiplex flow cytometry, primary screen (AID 1873;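 active = GFP signal, as percent of the solvent control, above the screen mean plus 3 SD, about 149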). The following applies: S. cerevisiae LAP4-GFP expression, 3 h, at 10 µM, stronger effect = higher value.
Test [5] is described as follows: yeast AGP1-GFP level changes, GLN3 branch – cell-based, multiplex flow cytometry, S. cerevisiae, primary screen (AID 1887;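 active = GFP signal above the screen-wide mean plus 3 SD, that is over about 124.5% of the solvent control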;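 also: AGP1-GFP fusion strain of S. cerevisiae within a five-strain barcoded multiplex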). Conditions: 3 h, at 10 µM, stronger effect = higher value.
The nature of test [6]: reduced mouse 2C T cell binding to pMHC/ICAM-1 vesicles – MLPCN validation set, flow cytometry, LFA-1/ICAM-1 modulator project, pilot screen (AID 2523;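 active = response below a set limit, under 55% cells CD8-positive and vesicle-bound, and CD8 cells' 90th-percentile brightness under 279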;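 as to vesicle binding response: mean PE anti-B7-1 fluorescence of CD8+ cells relative to row control; 100% = QL9-loaded vesicles with DMSO vehicle in the same plate row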). Conditions: 2C mouse CD8+ T cells, at 7 µM, stronger effect = lower value; double positive events: measured here: CD8+/vesicle+ event percentage.
The target of test [7] is Integrin beta-1 (Homo sapiens) + Integrin alpha-4 (Homo sapiens) (UniProt P13612+P05556). Nature of the test: alpha4beta1 integrin LIBS antibody binding reduction – U937 cells, HUTS-21 mAb, flow cytometry, validation set, VLA-4 allosteric modulator project, pilot screen (AID 2674;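 active = inhibition above 50%, about 3 SD of the validation set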;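 also: antibody binding induced by the VLA-4 ligand LDV present at three times its Kd; 0% = LDV ligand with antibody and no compound and 100% = antibody without LDV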). The following applies: HUTS-21 LIBS mAb binding, at 6.7 µM, stronger effect = higher value, binding induced by LDV ligand.
Chain of Integrin beta-1 (Homo sapiens) + Integrin alpha-4 (Homo sapiens) (P05556 whole entry, looked up): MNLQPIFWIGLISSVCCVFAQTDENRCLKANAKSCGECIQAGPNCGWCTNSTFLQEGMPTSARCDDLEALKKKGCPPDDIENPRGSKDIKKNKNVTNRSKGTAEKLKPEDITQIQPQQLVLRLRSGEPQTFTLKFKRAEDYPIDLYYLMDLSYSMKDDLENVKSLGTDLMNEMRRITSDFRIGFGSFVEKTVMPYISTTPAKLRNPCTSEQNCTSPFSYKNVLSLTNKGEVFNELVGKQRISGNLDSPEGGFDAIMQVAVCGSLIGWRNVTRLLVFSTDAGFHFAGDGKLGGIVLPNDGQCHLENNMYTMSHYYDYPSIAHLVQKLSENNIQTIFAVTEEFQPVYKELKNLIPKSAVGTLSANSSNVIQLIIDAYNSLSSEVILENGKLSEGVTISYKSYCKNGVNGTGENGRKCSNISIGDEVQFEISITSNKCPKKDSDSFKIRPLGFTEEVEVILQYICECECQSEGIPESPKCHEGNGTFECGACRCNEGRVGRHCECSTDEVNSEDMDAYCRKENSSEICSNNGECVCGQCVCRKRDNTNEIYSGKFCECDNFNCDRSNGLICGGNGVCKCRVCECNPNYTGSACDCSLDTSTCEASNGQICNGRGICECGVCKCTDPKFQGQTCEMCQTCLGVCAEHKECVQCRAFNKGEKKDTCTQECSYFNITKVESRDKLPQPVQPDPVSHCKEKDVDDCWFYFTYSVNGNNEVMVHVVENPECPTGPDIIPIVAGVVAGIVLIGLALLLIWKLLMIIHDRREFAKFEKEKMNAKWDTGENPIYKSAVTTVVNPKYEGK
Chain of Integrin beta-1 (Homo sapiens) + Integrin alpha-4 (Homo sapiens) (P13612 whole entry, looked up): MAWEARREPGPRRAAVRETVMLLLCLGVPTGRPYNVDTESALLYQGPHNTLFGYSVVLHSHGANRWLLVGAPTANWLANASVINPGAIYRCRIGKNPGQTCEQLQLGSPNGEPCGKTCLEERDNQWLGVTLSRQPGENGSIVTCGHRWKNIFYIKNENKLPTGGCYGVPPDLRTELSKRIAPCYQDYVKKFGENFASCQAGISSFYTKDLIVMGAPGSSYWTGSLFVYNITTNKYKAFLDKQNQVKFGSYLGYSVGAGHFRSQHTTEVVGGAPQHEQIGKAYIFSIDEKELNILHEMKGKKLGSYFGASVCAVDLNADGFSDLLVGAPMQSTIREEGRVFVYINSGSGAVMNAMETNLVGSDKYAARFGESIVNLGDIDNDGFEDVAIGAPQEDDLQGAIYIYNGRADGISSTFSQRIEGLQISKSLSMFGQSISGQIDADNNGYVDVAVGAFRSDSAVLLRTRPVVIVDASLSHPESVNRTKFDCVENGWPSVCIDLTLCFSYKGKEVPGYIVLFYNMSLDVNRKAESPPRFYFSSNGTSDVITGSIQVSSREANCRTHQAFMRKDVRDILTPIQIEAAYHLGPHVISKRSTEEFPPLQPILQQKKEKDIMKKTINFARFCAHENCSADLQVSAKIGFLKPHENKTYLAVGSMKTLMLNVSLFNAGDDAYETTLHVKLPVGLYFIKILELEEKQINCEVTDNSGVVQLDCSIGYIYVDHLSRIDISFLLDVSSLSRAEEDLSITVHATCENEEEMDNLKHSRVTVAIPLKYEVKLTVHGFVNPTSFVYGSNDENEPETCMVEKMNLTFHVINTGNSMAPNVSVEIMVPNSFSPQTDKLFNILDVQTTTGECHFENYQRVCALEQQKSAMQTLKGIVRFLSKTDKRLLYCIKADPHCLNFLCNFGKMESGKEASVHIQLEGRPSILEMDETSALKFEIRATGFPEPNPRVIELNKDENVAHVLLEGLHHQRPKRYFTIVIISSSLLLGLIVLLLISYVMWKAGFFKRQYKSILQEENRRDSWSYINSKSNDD

Test [8] can be described thus: calorie-restriction mimetic ROS inhibitors, yeast – validation compound set, pilot screen (AID 2706;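 active = superoxide response below 65% of plate, a cut near 3 SD across the whole screen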;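 also: yeast exposed to compound for one week at 30 degrees C before staining; 100% = mean of all compound wells on the same plate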). Conditions: S. cerevisiae aging, superoxide DHE fluorescence; at 10 µM, stronger effect = lower value.
For test [9], the target named is Beta-adrenergic receptor kinase 1 (Homo sapiens) (UniProt P25098). Nature of the test: GRK2 binders displacing RNA aptamer, biochemical, validation, human GRK2, bead flow cytometry (AID 488806;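 active = aptamer binding inhibition above 30%, about 3 SD of noise from non-fluorescent compounds; inactive = inhibition at or below 30%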). Conditions: bead-bound GRK2, FAM-aptamer displacement, at 10 µM, stronger effect = higher value.
Chain of Beta-adrenergic receptor kinase 1 (Homo sapiens) (P25098 whole entry, looked up): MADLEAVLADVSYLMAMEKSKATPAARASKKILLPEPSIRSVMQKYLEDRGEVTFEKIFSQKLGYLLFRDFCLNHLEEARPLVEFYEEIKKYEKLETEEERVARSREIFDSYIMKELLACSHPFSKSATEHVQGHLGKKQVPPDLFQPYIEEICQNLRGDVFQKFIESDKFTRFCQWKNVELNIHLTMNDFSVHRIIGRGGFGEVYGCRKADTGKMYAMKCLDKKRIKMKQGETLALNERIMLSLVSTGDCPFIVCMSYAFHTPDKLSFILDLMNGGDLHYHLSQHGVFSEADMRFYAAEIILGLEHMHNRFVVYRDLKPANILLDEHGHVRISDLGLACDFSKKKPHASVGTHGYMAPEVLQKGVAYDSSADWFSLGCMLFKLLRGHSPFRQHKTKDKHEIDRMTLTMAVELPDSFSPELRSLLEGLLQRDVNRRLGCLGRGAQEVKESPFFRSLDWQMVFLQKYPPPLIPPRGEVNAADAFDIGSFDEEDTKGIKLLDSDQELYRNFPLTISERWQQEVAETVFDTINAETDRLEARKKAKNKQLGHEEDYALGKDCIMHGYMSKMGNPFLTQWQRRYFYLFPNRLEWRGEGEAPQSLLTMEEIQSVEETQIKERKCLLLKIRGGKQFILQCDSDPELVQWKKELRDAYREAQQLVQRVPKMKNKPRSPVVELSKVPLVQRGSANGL
Test [10] concerns the target AP-2 complex subunit beta (Homo sapiens) (UniProt P63010). As to the kind of experiment: beta-arrestin/AP2 interaction blockers – biochemical, validation set, GST-AP2 beads, flow cytometry, pilot screen (AID 504541;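 active = inhibition above 54%, about 3 SD of non-fluorescent compounds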;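 also: AP2 carries R879A mutation and is captured from E. coli lysate; bead-bound FITC arrestin peptide fluorescence measuring arrestin peptide binding to AP2; 0% = DMSO wells and 100% = excess unlabeled arrestin peptide control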). The following applies: FITC arrestin peptide, at 10 µM, stronger effect = higher value, AP2 beta2 appendage fragment, R879A mutant.
The nature of test [11]: cytosolic pH regulators acting via V-ATPase – S. cerevisiae, pHLuorin, HTS validation (AID 504600).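 Also: plate controls were DMSO for no effect and reference compound for full effect.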 The following applies: V-ATPase proton transport, at 10 µM, stronger effect = higher value.
The subject of test [12] is anti-desmoglein-3 scFv antibody binding to human DSG3. As to the kind of experiment: blockers of pathogenic pemphigus antibody–desmoglein-3 binding – biochemical, validation compound set, bead-based, flow cytometry, pilot screen (AID 588368;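 active = binding below the plate cutoff, the plate median minus 3 SD, with a reading above zero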;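 also: signal is the median channel fluorescence of bead-bound GFP antibody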). Conditions: Protein G beads, DSG3-Fc, scFv-GFP binding, at 10 µM, stronger effect = lower value.
A short description of test [13]: Nile Red efflux blockade in pump-expressing yeast – validation compound set, multiplex, phenotypic, pilot screen (AID 588506;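 active = efflux inhibition above 0.42, the validation set average plus 4 SD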;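 also: Nile Red retained in cells so higher fluorescence means more efflux inhibition; 0 = negative control wells and 1 = enniatin B 25 µM full block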). The following applies: S. cerevisiae pump-expressing triplex, Nile Red efflux flow cytometry; at 10 µM; stronger effect = higher value; the pumps come from Candida albicans.
The target of test [14] is ATP-binding cassette sub-family B member 6 (Homo sapiens) (UniProt Q9NP58). Nature of the test: blockers of ABCB6-driven porphyrin uptake – K562-ABCB6 cells, flow cytometry, validation set, pilot screen (AID 588550;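 active = inhibition above the screen-wide mean plus 3 SD, about 51%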;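 also: 0% = DMSO wells and 100% = benzethonium chloride 70 µM positive control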). The following applies: K562-ABCB6 porphyrin accumulation, 1 h, at 10 µM, stronger effect = higher value.
Chain of ATP-binding cassette sub-family B member 6 (Homo sapiens) (Q9NP58 whole entry, looked up): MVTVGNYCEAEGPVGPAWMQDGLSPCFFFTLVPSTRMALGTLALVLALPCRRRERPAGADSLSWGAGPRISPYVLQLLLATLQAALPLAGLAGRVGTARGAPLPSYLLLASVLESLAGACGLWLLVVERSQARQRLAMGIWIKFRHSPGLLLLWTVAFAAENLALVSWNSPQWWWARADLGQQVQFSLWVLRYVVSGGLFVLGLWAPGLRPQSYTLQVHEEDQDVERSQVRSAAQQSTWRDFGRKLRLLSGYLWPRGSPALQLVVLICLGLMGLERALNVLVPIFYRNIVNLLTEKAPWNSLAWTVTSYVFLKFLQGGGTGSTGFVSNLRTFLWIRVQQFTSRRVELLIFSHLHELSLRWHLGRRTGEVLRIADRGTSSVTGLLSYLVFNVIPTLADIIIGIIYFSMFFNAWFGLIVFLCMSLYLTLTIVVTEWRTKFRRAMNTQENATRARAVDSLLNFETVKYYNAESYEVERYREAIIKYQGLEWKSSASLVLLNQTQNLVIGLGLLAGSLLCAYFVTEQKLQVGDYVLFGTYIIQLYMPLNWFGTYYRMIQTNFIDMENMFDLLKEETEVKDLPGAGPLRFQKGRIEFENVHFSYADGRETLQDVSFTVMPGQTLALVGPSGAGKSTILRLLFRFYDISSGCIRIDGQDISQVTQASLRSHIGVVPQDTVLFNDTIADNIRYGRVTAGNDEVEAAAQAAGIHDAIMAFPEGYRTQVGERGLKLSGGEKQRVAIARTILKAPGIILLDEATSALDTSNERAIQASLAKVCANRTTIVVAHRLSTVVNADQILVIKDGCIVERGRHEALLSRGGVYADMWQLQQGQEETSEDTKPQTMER
Test [15] in a line: AML differentiation inducers, ER-HoxA9 marrow cells – cell-based, GFP/MAC1 double positive, flow cytometry, validation set, primary screen (AID 588685;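 active = differentiation response of at least 50%, scaled between solvent and reference control, from cells with both markers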;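 also: compound exposure lasts four days before antibody staining and flow analysis; 0% = DMSO wells and 100% = 5 µM fulvestrant positive control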). Conditions: stronger effect = higher value, normalized: vehicle 0, fulvestrant 100.
Test [16] deals with Beta-2 adrenergic receptor (Homo sapiens) (UniProt P07550). As to the kind of experiment: agonist-induced loss of surface beta2AR – cell-based, FAP fluorogen, flow cytometry, validation set, pilot screen (AID 504459;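 active = percent response above 42, roughly 3 SD of non-fluorescent test compounds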;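 also: agonist-driven loss of surface beta2AR via internalization measured by FAP dye flow cytometry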). Conditions: Am2.2-beta2AR cells, at 10 µM, stronger effect = higher value.
Chain of Beta-2 adrenergic receptor (Homo sapiens) (P07550 whole entry, looked up): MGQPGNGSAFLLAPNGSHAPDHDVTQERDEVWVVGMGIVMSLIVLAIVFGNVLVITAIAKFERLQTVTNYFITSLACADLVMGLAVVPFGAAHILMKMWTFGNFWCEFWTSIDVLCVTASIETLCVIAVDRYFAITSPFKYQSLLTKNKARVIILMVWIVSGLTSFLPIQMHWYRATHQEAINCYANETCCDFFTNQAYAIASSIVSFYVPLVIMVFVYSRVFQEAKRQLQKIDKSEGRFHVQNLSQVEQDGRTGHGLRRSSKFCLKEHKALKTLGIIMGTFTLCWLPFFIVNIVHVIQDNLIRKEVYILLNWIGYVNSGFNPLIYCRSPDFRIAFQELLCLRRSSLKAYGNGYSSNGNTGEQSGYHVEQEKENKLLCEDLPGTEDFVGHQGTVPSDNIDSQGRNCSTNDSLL

Chain of AP-2 complex subunit beta (Homo sapiens) (P63010 whole entry, looked up, the tested form may be a part, one chain of several): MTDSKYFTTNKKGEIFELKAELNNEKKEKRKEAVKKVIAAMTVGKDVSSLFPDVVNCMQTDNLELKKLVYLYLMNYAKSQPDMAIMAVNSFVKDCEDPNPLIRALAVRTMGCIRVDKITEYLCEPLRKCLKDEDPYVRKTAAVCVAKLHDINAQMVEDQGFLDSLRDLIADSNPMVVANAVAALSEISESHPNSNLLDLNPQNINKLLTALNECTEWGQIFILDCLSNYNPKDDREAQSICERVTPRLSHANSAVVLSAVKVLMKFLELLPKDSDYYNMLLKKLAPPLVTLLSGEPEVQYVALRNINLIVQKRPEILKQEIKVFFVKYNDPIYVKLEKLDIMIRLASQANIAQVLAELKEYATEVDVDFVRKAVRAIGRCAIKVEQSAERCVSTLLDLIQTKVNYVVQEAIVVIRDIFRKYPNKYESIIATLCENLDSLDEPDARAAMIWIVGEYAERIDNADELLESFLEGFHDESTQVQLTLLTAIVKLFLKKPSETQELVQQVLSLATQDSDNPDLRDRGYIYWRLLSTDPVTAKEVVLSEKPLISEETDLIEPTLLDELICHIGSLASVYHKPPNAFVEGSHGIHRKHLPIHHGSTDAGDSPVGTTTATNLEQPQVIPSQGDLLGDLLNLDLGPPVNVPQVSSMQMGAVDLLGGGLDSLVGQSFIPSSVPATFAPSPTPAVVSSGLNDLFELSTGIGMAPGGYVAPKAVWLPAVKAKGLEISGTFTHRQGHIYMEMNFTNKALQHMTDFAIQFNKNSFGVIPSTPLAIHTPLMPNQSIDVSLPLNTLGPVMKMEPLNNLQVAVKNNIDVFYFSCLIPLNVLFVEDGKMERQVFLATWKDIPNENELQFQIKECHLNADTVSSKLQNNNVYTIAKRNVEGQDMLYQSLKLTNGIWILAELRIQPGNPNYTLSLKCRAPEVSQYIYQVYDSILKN

Regarding `Clc1ccccc1CN1CCc2sccc2C1`, the percent of DMSO control GFP in test [1] was 100% (inactive). Besides, the GFP response vs DMSO in test [2] is 104% (inactive); in test [4], 118% (inactive). Besides, in test [3], the percent response of DMSO control is 99.6% (inactive). Besides, the GFP response, % of DMSO in test [5] is 119% (inactive). In addition, in [6], the double positive events worked out at 64.6%. The vesicle binding response in [6] is 233% (inactive). For the same compound, the inhibition in [7] was 6.55% (inactive); in test [10] it was 59.3% (active); in test [14], 0% (inactive). The superoxide response (% of plate) in [8] is 87.2% (inactive). Moreover, in test [9], the aptamer binding inhibition was -1% (inactive). The response in test [11] was 0.39% (inactive). In test [12], the binding (% of control) was 102% (inactive). The efflux inhibition (fraction of control) in test [13] is 0 (inactive). In test [15], the differentiation response is -4.99% (inactive).

Turning to `CCc1cc2c(=O)c(-c3ccc(F)cc3)c(C)oc2cc1OCC(=O)O`, the percent of DMSO control GFP in test [1] is 107% (inactive). Further, the GFP response vs DMSO in test [2] was 98.3% (inactive); in test [4] it was 88.1% (inactive). For the same compound, the percent response of DMSO control in test [3] is 104% (inactive). In addition, in [5], the GFP response, % of DMSO is 100% (inactive). Further, the double positive events in [6] amounted to 70.6%. In test [6], the vesicle binding response was 168% (inactive). Further, the inhibition in [7] is 6.81% (inactive); in test [10], -6.22% (inactive); in test [14], -6% (inactive). For the same compound, in [9], the aptamer binding inhibition was -3% (inactive). Moreover, the results for the response in test [16] and in test [11] were -3.44% (inactive) and 0.76% (inactive), respectively. Also, in test [12], the binding (% of control) is 104% (inactive). Moreover, the efflux inhibition (fraction of control) in [13] is 0.43 (active). The differentiation response in test [15] is 30.5% (inactive).

Consider `CCCC(=O)Nc1ccc(OCC(O)CNC(C)C)c(C(C)=O)c1` (centres undefined), for which the percent of DMSO control GFP in test [1] is 99% (inactive). The GFP response vs DMSO in test [2] is 101% (inactive); in [4], 106% (inactive). Further, the percent response of DMSO control in test [3] is 100% (inactive). For the same compound, the GFP response, % of DMSO in test [5] is 99.2% (inactive). In test [6], this compound yielded a double positive events of 59.8%. Further, the vesicle binding response in test [6] is 2400% (inactive). Besides, the inhibition in [7] is -24.6% (inactive); in test [14], -3% (inactive). Further, the superoxide response (% of plate) in test [8] was 106% (inactive). Also, in test [9], the aptamer binding inhibition was -5% (inactive). Besides, in test [11], the response is -0.74% (inactive). In test [12], the binding (% of control) was 200% (inactive). Further, the efflux inhibition (fraction of control) in test [13] is -0.57 (inactive). Besides, the differentiation response in test [15] is 11.1% (inactive).

Consider `CCOC(=O)Cc1c(C)nc(N)[nH]c1=O`, for which the percent of DMSO control GFP in [1] is 101% (inactive). Besides, the GFP response vs DMSO in [2] was 95.1% (inactive); in test [4], 91.4% (inactive). In addition, in test [3], the percent response of DMSO control was 102% (inactive). Moreover, the GFP response, % of DMSO in test [5] was 94.3% (inactive). In test [6], this compound showed a double positive events of 64.8%. Also, in [6], the vesicle binding response was 276% (inactive). Moreover, the inhibition in test [7] is -1.49% (inactive); in test [10], -8.2% (inactive); in [14], 15% (inactive). Moreover, the aptamer binding inhibition in test [9] is 3% (inactive). Also, the figures for the response in test [16] and in test [11] were -4.96% (inactive) and -0.76% (inactive), respectively. In addition, in test [12], the binding (% of control) was 107% (inactive). Moreover, the efflux inhibition (fraction of control) in [13] was 0.52 (active). Further, the differentiation response in [15] was 22.7% (inactive).

As for `CC/C(=C1/C(=O)CC(C)(C)C(C(=O)OC)C1=O)N1CCCC1` (centres undefined), the percent of DMSO control GFP in [1] is 103% (inactive). The GFP response vs DMSO in test [2] was 96.2% (inactive); in [4], 83.5% (inactive). Also, the percent response of DMSO control in [3] was 83.8% (inactive). Moreover, in test [5], the GFP response, % of DMSO is 88.9% (inactive). The double positive events in test [6] came out at 63%. Besides, in [6], the vesicle binding response was 174% (inactive). For the same compound, the inhibition in test [7] was 6.81% (inactive); in test [10], -0.06% (inactive); in [14], 11% (inactive). Also, in test [9], the aptamer binding inhibition is 3% (inactive). Further, the response in [16] is -0.83% (inactive); in test [11], 3.5% (inactive). In addition, the binding (% of control) in test [12] is 96.6% (inactive). Further, in [13], the efflux inhibition (fraction of control) was 0.99 (active). Moreover, in [15], the differentiation response was 34.5% (inactive).
